IL1B secr inh = inhibitors of inflammasome signaling (IL-1 beta secretion); AID 743279; activity change, % at 57.5 µM; THP-1 LPS/ATP IL-1B secretion, AlphaLISA, 16 h; hits give low values; 360,000 compounds, 4.7% hits; in the data active means activity change below about -50%; inconclusive means mostly about -30% to -49%
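THP-1 cells pretreated 1 hr with compounds (up to 57.5 uM final), then stimulated with LPS (250 ng/mL final) plus ATP (1.25 mM final); secreted IL-1B measured by AlphaLISA after 16 hr, decreased signal indicating inhibition.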
TDP1 cell noCPT = qHTS for Inhibitors of human tyrosyl-DNA phosphodiesterase 1 (TDP1): qHTS in cells in absence of CPT. 420,000 compounds, 15% hits. DT40 Tdp1-/- hTDP1 cells, no CPT, ATP luminescence, 48 h. Potency, µM (doses to about 46.2 µM), for the others: at the highest dose activity change, negative = growth inhibition, usual class: inhibitors; further: potency means the concentration at half of the fitted maximal effect; nearly all actives have a fitted effect of over 55% in size
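Growth kinetics read by CellTiter-Glo luminescence after ≥48 hr at 37 °C. Cells: DT40 Tdp1-/- stably carrying human TDP1, 400 per well, compound exposure in the absence of CPT (DMSO vehicle).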
Giardia kill = Giardia lamblia killing; activity change, % at 7.66 µM, hits read low; Giardia lamblia trophozoite viability; AID 540267; 340,000 compounds, 0.15% hits; in the data active means activity change below about -80%; inconclusive means between about -30% and that limit;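 further: parasites exposed to compound for two days anaerobically before the ATP read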
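Luminescent ATP signal served as the viability read-out, measured 15-30 min after adding ATP detection reagent to trophozoites that had been incubated with compounds for 48 hrs at 37 deg C anaerobically at 100 cells/well.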
ELG1 DNA repair = inhibitors of ELG1-dependent DNA repair in HEK293T cells. HEK293T ELG1-luciferase reporter, luminescence, 16 h; DNA damage induced by 5-fluorouridine. Potency, µM (titrated, usually from 46.1 µM), for inactives: at the highest dose activity change, negative = inhibition, hits mostly inhibitors. 330,000 compounds, 2.3% hits. AID 504467; further: potency means the concentration at half of the fitted maximal effect; nearly all actives have a fitted effect of over 55% in size
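In this reporter screen, reduction of luminescence relative to DMSO vehicle indicated activity. Compounds and 5-fluorouridine were added together to 2,000 cells per well, incubated for 16 hr at 37 °C, then developed with ONE-Glo.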
TDP1 inh = inhibitors of human tyrosyl-DNA phosphodiesterase TDP1. Q9NUW8. recombinant TDP1, AlphaScreen DNA substrate cleavage. Potency, µM (series often up to 130 µM), without a hit: at the top dose activity change, negative = inhibition, most hits filed as inhibitors. 350,000 compounds, 0.28% hits. AID 485290; further: potency means the concentration at half of the fitted maximal effect; nearly all actives have a fitted effect of over 40% in size
Target sequence (Q9NUW8 whole entry, looked up): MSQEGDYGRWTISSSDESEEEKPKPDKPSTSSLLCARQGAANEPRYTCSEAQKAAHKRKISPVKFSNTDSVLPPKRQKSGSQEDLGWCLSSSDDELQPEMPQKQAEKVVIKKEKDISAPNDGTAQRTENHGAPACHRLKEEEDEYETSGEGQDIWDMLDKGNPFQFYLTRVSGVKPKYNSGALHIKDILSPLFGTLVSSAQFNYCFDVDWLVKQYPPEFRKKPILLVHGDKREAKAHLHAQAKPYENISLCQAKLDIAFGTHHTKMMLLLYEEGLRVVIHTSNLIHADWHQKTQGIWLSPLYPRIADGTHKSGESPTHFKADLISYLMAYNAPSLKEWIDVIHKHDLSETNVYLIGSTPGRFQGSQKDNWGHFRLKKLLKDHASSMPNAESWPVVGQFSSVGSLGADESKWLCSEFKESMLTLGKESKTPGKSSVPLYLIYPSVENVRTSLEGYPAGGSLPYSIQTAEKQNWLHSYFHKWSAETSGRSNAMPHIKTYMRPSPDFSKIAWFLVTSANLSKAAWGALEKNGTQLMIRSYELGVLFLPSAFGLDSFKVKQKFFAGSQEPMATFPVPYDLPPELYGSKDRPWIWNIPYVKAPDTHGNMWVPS
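Tdp1 1 nM final; 15 min RT w/ cpd; substrate 15 nM, 5 min; beads 10 ug/ml, 10 min; AlphaScreen read. Neg ctrl: no enzyme.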
TDP1 cell CPT = growth inhibition of DT40 Tdp1-/-;hTDP1 cells with camptothecin (screen for TDP1 inhibitors); chicken DT40 Tdp1-/-;hTDP1 cells + 20 nM CPT, ATP luminescence, 48 h; Potency, µM (titrated, usually from 46.2 µM), without a hit: at the top dose activity change, negative = growth inhibition, actives largely listed as inhibitors; 420,000 compounds, 12% hits; further: potency means the concentration at half of the fitted maximal effect; nearly all actives have a fitted effect of over 55% in size
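Chicken DT40 Tdp1-/- cells stably complemented with human TDP1 were seeded at 400 cells/well in medium containing 20 nM camptothecin, exposed to pin-transferred compounds, and grown at 37 °C for at least 48 hr. Viability was read as ATP luminescence.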
* marks the source's active call; other numbers are inactive results; ? = inconclusive; nt = not tested or not shown; [ ] = another dose, or the depositor's remark. Compounds with a hit are over-represented: about 19% of the library has one in this group of screens. Unless noted, the call rests on the fitted dose curve; in most records, active means well fitted curve in the direction sought with a large enough effect; inconclusive means small, poorly fitted or top-dose-only effect, or another doubt; inactive means no such curve, though single readings can be large; an effect the other way counts as inactive or inconclusive. On the % scale 0 is the no-effect control and ±100 the full control effect.

SMILES | IL1B secr inh | TDP1 cell noCPT | Giardia kill | ELG1 DNA repair | TDP1 inh | TDP1 cell CPT
COc1cc(OC)cc(C(=O)NC2CCSc3ccccc32)c1 (centres undefined) | -5 | 23µM* | 39 | -6% | 4% | ?
Cc1ccc2cc(CN(CCCN3CCOCC3)C(c3nnnn3Cc3ccco3)C(C)C)c(=O)[nH]c2c1C (centres undefined) | -9 | ? | -6 | nt | nt | ?
CCOC(=O)c1c(C)[nH]c(CCC(=O)Nc2ccc(Cl)cc2C)c1C | nt | ? | nt | nt | 3% | -41%
O=c1oc2ccccc2c(Nc2ccc(F)cc2)c1[N+](=O)[O-] | -12 | ? | 3 | -20% | 4% | ?
CC(=O)c1ccc(Nc2ccc([N+](=O)[O-])c3nonc23)cc1 | -12 | 23µM* | 10 | 1% | nt | ?
CCOC(=O)Cc1c(C)nc2c(-c3ccccc3)cnn2c1C | 0 | -23% | -13 | ? | -5% | ?
Cn1cnc(S(=O)(=O)N2CCN(C(c3ccccc3)c3ccccc3)CC2)c1 | 13 | ? | 0 | 13% | 0% | -24%
COC(=O)N/N=C/c1cc(Cl)cc(Cl)c1OCc1ccccc1 | -1 | ? | -19 | -2% | 0% | 18µM*
CO[C@H]1CN(C)C(=O)c2cc(NC(=O)C3CCOCC3)ccc2OC[C@H](C)N(Cc2nccs2)C[C@H]1C | -62* | -6% | nt | nt | nt | 1%
CC(C)(C)c1nc(NCCN2CCOCC2)c2nnn(Cc3ccccc3Cl)c2n1 | -9 | 10µM* | 5 | 3% | 4% | 10µM*
COc1ccc(S(=O)(=O)N(CCO)c2ccccc2CN(C)CC=Cc2ccc(Cl)cc2)cc1 | nt | nt | nt | nt | 7% | nt
O=C(CCC(=O)Nc1ccc(F)cc1)N/N=C/c1cc([N+](=O)[O-])ccc1O | 23 | ? | 3 | ? | 5% | 0%
CC(C)n1c(O)c(N=NC(=O)CNC(=O)Cc2ccc(Cl)cc2)c2ccccc21 | -13 | ? | -28 | -22% | 6% | ?
CS(=O)(=O)N(CC(=O)NCCc1ccccc1)c1cc(C(F)(F)F)ccc1Cl | nt | -29% | nt | nt | nt | -27%
Cc1ccc(NC(=O)CN2CCN(Cc3ccccc3)CC2)cc1 | 4 | -4% | -2 | 0% | nt | -10%
CCc1nnc2c(NCCc3ccc(OC)c(OC)c3)nc3ccccc3n12 | -4 | 16µM* | -3 | 1% | 2% | ?
O=C(NC1CC1)c1ccc2c(c1)C1C3CCC(C3)C1C(c1ccccc1)N2 (centres undefined) | ? | 26µM* | 4 | -22% | 6% | ?
O=C1CCC/C(=N\NC(=O)c2ccc(CSc3cccc4cccnc34)cc2)C1 | -1 | -17% | 2 | 3% | 9% | -9%
Cc1ccc(/C=N/NC(=O)Cc2c[nH]c3ccccc23)c(C)c1 | ? | ? | 4 | -3% | 7% | -24%
COc1ccc(CC(=O)Nc2ccc(S(=O)(=O)N3CCCC3)cc2)c(OC)c1 | 0 | -5% | 9 | -20% | 1% | -28%
NC(=O)c1ccsc1NC(=O)COC(=O)c1ccccc1F | -10 | -24% | 14 | 16% | 1% | -18%
Cc1ccc2c(=O)cc(C(=O)Nc3sc4c(c3C(=O)NCc3ccco3)CCCC4)oc2c1C | nt | 5% | nt | nt | 1% | 5%
CC(C)c1ccc(-c2noc(SCC(=O)N3CCN(c4ccc(F)cc4)CC3)n2)cc1 | nt | -17% | nt | nt | 5% | -22%
COc1cnc(-c2ccccn2)nc1Oc1ccc(F)cc1F | 16 | 3.7µM* | 10 | 14% | 6% | 10µM*
N#CC1=CN(Cc2ccccc2)C=C(/C=N/Nc2ccccc2)C1 | -80* | ? | 18 | -12% | 10% | ?

From PubChem BioAssay
